Assay results from ChEMBL document CHEMBL1961873, “Compounds: GSK PKIS; Assays: Nanosyn kinase panel” (2012).

Target: Rho-associated protein kinase 1 (Homo sapiens) (UniProt Q13464)
Details: at 1 µM
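Also: reported values are mean percent inhibition of ROCK1.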

Chain of Rho-associated protein kinase 1 (Homo sapiens) (Q13464 2-1354 limits assumed): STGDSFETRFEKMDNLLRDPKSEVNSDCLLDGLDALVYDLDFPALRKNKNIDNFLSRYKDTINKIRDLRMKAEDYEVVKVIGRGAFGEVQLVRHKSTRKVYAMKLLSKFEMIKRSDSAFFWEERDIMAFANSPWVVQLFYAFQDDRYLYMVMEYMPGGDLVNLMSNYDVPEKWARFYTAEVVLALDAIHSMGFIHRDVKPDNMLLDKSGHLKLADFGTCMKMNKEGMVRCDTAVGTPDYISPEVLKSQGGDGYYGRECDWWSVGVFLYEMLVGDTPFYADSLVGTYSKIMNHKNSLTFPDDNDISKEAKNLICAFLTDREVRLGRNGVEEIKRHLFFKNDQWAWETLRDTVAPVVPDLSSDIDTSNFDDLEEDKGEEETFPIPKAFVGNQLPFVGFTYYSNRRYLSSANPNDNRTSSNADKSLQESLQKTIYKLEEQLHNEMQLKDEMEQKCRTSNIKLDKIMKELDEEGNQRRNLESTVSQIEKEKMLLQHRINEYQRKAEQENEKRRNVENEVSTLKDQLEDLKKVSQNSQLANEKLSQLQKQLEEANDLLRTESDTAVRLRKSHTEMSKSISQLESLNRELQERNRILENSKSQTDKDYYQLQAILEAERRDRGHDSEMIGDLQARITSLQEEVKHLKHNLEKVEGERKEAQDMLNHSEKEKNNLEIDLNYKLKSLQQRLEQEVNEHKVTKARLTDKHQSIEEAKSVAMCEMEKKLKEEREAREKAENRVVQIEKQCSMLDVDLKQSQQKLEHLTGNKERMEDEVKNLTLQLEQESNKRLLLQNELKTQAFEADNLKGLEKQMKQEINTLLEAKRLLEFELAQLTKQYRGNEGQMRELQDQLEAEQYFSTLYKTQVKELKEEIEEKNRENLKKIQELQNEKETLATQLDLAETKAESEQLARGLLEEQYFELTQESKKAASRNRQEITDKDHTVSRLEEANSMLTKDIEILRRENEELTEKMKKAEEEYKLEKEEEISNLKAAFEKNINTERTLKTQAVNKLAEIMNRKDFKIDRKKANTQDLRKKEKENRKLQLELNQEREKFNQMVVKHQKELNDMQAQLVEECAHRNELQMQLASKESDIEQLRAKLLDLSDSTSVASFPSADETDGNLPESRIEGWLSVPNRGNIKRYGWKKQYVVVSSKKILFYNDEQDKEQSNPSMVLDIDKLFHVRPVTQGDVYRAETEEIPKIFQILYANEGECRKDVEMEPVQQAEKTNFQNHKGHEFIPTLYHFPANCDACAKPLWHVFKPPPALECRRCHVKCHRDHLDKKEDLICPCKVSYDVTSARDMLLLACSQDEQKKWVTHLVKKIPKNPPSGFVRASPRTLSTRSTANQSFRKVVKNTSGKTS

| Compound | inhibition [%] |
| --- | --- |
| NC(=O)Cc1ccccc1Oc1nccc(-c2c(-c3ccc(F)cc3)ncn2C2CCNCC2)n1 | 1.73 |
| C[C@@H](Oc1cc(-n2cnc3ccc(OC4CCN(C)CC4)cc32)sc1C(N)=O)c1ccccc1Cl | 5.39 |
| NS(=O)(=O)c1ccc(N/N=C2\C(=O)Nc3ccc(-c4cnco4)cc32)cc1 | 37.6 |
| NS(=O)(=O)c1ccc(Nc2cc(-c3ccc(O)c(F)c3)n[nH]2)cc1 | 1.73 |
| CCS(=O)(=O)c1ccc(OC)c(Nc2ncc(-c3ccccc3Cl)o2)c1 | -0.3 |
| COc1cc(Nc2ncc3c(C)nc(-c4cccc(C(F)(F)F)c4)n3n2)cc(OC)c1OC | 2.39 |
| Cc1ccc(C(=O)NC2CCC2)cc1-c1ccc(C(=O)NCC2CC2)cc1 | 1.32 |
| C[C@@H](Oc1cc(-n2cnc3ccc(OCC4CCN(C)CC4)cc32)sc1C(N)=O)c1ccccc1Cl | 7.23 |
| Fc1ccc(-c2ncn(C3CCNCC3)c2-c2ccnc(Oc3ccc4c(c3)OCO4)n2)cc1 | 5.2 |
| CCS(=O)(=O)c1ccc(OC)c(Nc2ncc(-c3cccc(-c4ccccc4F)c3)o2)c1 | 1.4 |
| CN(c1ccc(NC(=O)Nc2c(Cl)cccc2Cl)cc1)c1ccnc(Nc2cccc(CS(C)(=O)=O)c2)n1 | 2.01 |
| O=C(NCC1CC1)c1ccc(-c2cccc(C(=O)NC3CC3)c2)cc1 | 2.85 |
| COc1ccc2cc(-c3c(-c4ccncc4)nc(-c4ccc(S(C)(=O)=O)cc4C)n3C)ccc2c1 | 10.6 |
| NC(=O)c1ccc(Oc2nccc(-c3c(-c4ccc(F)cc4)ncn3C3CCNCC3)n2)cc1 | 3.99 |
| Nc1nccc(-c2c(-c3ccc(F)cc3)ncn2C2CCC(O)CC2)n1 (centres undefined) | 0.73 |
| COc1cc2ncn(-c3cc(OCCc4ccccc4)c(C(N)=O)s3)c2cc1OC | 0.3 |
| Cc1ccc(NC(=O)c2ccoc2)cc1-c1ccc(C(=O)NCC2CC2)cc1 | -0.4 |

| Compound | inhibition [%] |
| --- | --- |
| COc1cc(Nc2ncc(-c3ccccc3)o2)cc(OC)c1OC | 1.85 |
| O=C(Nc1n[nH]c2nc(-c3ccc(O)cc3)c(Br)cc12)C1CC1 | 1.33 |
| CCc1nccc2c1nc(-c1nonc1N)n2CC | 11.5 |
| COc1ccc(C2=C(N3CCc4ccccc43)C(=O)NC2=O)cc1 | 1.57 |
| COc1ccc(-c2ccc3c(NC(=O)C4CC4)n[nH]c3n2)cc1 | -0.75 |
| COc1cc2ncn(-c3cc(OCc4ccccc4C(F)(F)F)c(C(C)=O)s3)c2cc1OC | 2.18 |
| Fc1ccc(-c2ncn(C3CCNCC3)c2-c2ccnc(Oc3ccc(Oc4ccccc4)cc3)n2)cc1 | 1.68 |
| COc1cc2ncn(-c3cc(OCc4cccs4)c(C(N)=O)s3)c2cc1OC | 2.63 |
| O=C(Nc1ccc(Oc2ccc3[nH]c(NC(=O)c4ccccc4)nc3c2)cc1)Nc1cc(C(F)(F)F)ccc1F | 6.36 |
| Fc1ccc(-c2nc3n(c2-c2ccncc2)CCS3)cc1 | 4.54 |
| Fc1ccc(-c2ncn(C3CCNCC3)c2-c2ccnc(Oc3ccc(F)c(F)c3)n2)cc1 | 6.19 |
| COc1cccc(/C=N/Nc2ncnc3c2cnn3-c2cccc(OC)c2)c1 | 3.6 |
| C/C(Nc1ccc(S(N)(=O)=O)cc1)=C1/C(=O)Nc2ccccc21 | 5.13 |
| NS(=O)(=O)c1ccc(N/N=C2\C(=O)Nc3ccc(C(=O)NCCCn4ccnc4)cc32)cc1 | 8.77 |
| CN(C)CCOc1ccc(-c2cc(-c3ccc4c(c3)CCC4=NO)c(-c3ccncc3)o2)cc1 | -1.5 |
| COc1ccc2cc(-c3c(-c4ccncc4)nc(-c4ccc([S+](C)[O-])cc4C)n3C)ccc2c1 (centres undefined) | -0.59 |
| FC(F)(F)c1cccc(Nc2nccc(-c3cnn4nc(-c5ccccc5)ccc34)n2)c1 | 0.48 |
